# CHX counter: affects cycloheximide protein synthesis inhibition readout, counter-screen; cell reporter, cycloheximide protein synthesis inhibition counterscreen; max response, %; hit rate 12% among 300,000; in the data active = max response mostly above about 13%, no sharp cut-off; inactive = mostly below about 14%; note: read at 38.3 µM for the half of the compounds with a filed dose; 0% is about no effect
# Shiga inhibitor: blocks Shiga toxin action in Vero cells; Vero cells, Shiga toxin protein synthesis inhibition reporter; inhibition, % at 38.7 µM; hit rate 9.2% among 290,000; AID 2315; in the data active = inhibition mostly above about 28%, no sharp cut-off; inactive = mostly below about 43%; note: 0% is about no effect
# Pf growth 48h: P. falciparum growth inhibition at 48 hours (one generation); P. falciparum luciferase growth in erythrocytes, 48 h; Potency, µM (highest dose often 28.7 µM), inactives show at the top dose activity change, negative = inhibition, actives largely listed as inhibitors; hit rate 5.9% among 310,000; AID 504832; note: potency is the fitted concentration of half-maximal effect; % is set by controls: 0 for no effect and ±100 for the full control effect
#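 Luminescence readout; reporter = integrated firefly luciferase in P. falciparum. RBC culture at 2% hematocrit, 0.1% parasitemia final, 37 C/5% CO2; decreased signal taken as growth inhibition.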
# Pf growth 96h: inhibits malaria parasite growth, 96 h; P. falciparum luciferase reporter growth, 96 h; Potency, µM (doses to about 28.7 µM), for inactives: top-dose activity change, negative = inhibition, most hits filed as inhibitors; hit rate 6.9% among 320,000; AID 504834; note: potency is the fitted concentration of half-maximal effect; % is set by controls: 0 for no effect and ±100 for the full control effect
#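 P. falciparum expressing integrated firefly luciferase, in erythrocytes at 2% hematocrit, 0.05% parasitemia, incubated with compounds 96 h at 37 C, 5% CO2. Growth inhibition read as loss of luminescence; two-generation exposure targets delayed-death apicoplast inhibitors.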
# Numbers without * were called inactive; i = inactive; ? = inconclusive; . = no result given; [ ] = another dose, or the depositor's remark. Only some compounds are listed: those with a hit (about 21% of all), similar ones and a draw of the others. Unless noted, calls come from the whole dose curve; as a rule, active = well fitted inhibition curve with a large enough effect; inconclusive = small, poorly fitted or top-dose-only effect, or another doubt; inactive = no such curve, though single readings can be large or run the other way.
SMILES,CHX counter,Shiga inhibitor,Pf growth 48h,Pf growth 96h
Cc1ccsc1C(=O)OCc1nc2ccccc2c(=O)[nH]1,58*,61*,58%,.
c1ccc(OCc2nc(-c3cccs3)no2)cc1,45*,76*,.,248%
C/C=C(\C)C(=O)NCCN1C2=NC[C@H](C(C)C)N2C[C@H]1Cc1ccc(O)cc1,-2,11,5%,3.3µM*
Cc1cc(C2(c3ccc(O)c(C)c3)OC(=O)c3ccccc32)ccc1O,-6,-18,-28%,1%
O=C(COC(=O)C1=Cc2ccccc2OC1)NC1CCCC1,17*,5,9%,8%
CC(=O)c1cccc(OCc2cc(C(=O)N(C)CCc3ccccn3)no2)c1,15*,37,-1%,?
CCc1nnc(NC(=O)CSc2nc(-c3ccc(F)cc3)cc(-c3ccccc3)c2C#N)s1,2,4,30%,14%
COc1ccc2c(c1)C(C)=CC(C)(C)N2C(=O)CN1C(=O)CCC1=O,-2,-3,-18%,?
O=C(Nc1nnc(Cc2ccccc2)s1)Nc1ccccc1F,10,-2,-39%,15µM*
O=C(NC(=S)NCCc1ccccc1)c1ccccc1F,41*,94*,48%,-10%
CCn1nnc(NC(=O)c2cccnc2)n1,-1,5,21%,77%
COc1cc(NS(=O)(=O)c2ccc3c(c2)C(C)(C)C(=O)N3C)cc(OC)c1,-1,-2,-5%,-2%
Cc1cc(O)c(/C=N/Nc2ccc(Cl)cc2)c(=O)o1,2,-5,-8%,0%
COc1ccc(Oc2cc(F)nc(N)n2)cc1,-1,1,9%,3%
CC(C)OC(=O)CSc1nnc(-c2cnccn2)n1C,4,11,4%,10µM*
[O-]/C(=C(\C(=S)Nc1cccc2ccccc12)[n+]1ccccc1)c1ccc(OC(F)F)cc1,10,-5,?,15µM*
CO[C@H]1C[C@@H](O[C@@H]2[C@H](C)[C@H](O[C@@H]3O[C@@H](C)C[C@@H](N(C)C)[C@@H]3O)[C@H](C)C[C@]3(CO3)C(=O)[C@H](C)[C@H](O)[C@H](C)[C@H](C)OC(=O)[C@@H]2C)O[C@@H](C)[C@H]1O,.,.,-5%[12.8 µM],-11%[12.8 µM]
O=C(NC1CCSc2ccccc21)c1ccc(Cl)c(S(=O)(=O)N2CCOCC2)c1 (stereo not drawn),11,21,?,?
CCOC(=O)C1CCCN(C(=O)Cn2ncc3c([nH]c4ccccc43)c2=O)C1 (stereo not drawn),7,21,?,-2%
OCCN(/C=N/c1nc(-c2ccc(Br)cc2)cs1)CCO,30*,64*,112%,.
CCC(C)NC(=O)c1ccccc1NC(=O)c1ccc(CSc2ccccc2)cc1 (stereo not drawn),-4,-9,12µM*,0%
CC(=O)N1CCC(N(CCCOC(C)C)S(=O)(=O)c2ccc([N+](=O)[O-])cc2)CC1,-2,-10,23%,?
CCC(c1nnc(SCC(=O)Nc2ccc(C(=O)N(C)C)cc2)n1Cc1ccccc1)N(C)C (stereo not drawn),-1,16,62%,10%
Cc1nn(CC(=O)NCCCN2CC(C)CC(C)C2)c(=O)c2cccn12 (stereo not drawn),-8,-4,26%,10µM*
CCOC(=O)c1c(C)[nH]c(C(=O)OCc2csc(CC(=O)Nc3ccccc3C)n2)c1C,.,.,9.3µM*,12µM*
SMILES,CHX counter,Shiga inhibitor,Pf growth 48h,Pf growth 96h
CCC(C)[C@H](NC(=O)N1CC(=O)Nc2ccccc21)C(=O)N[C@@H](Cc1c[nH]c2ccccc12)C(=O)O (stereo partly drawn),-2,16,23%,?
Cc1ccc(SCc2[nH]nc3c2C2(C(=O)Nc4ccc(F)cc42)C(C#N)=C(N)O3)cc1 (stereo not drawn),-5,-9,4%,.
COc1ccc([N+](=O)[O-])cc1N(CC(O)CN(C)C)S(=O)(=O)c1ccc(C)cc1 (stereo not drawn),-2,-16,-20%,17%
Nc1nc(SCc2ccccc2)[nH]c(=O)c1-c1ccccc1,67*,121*,56%,1%
O=C(NCCc1ccccc1)C1CC(=O)N(C2CCCCCC2)C1 (stereo not drawn),0,-5,5%,-4%
COc1cc(OC)c2c(-c3ccccc3)cc(=O)oc2c1C(CCN1CCN(c2ccccc2)CC1)c1ccc(N(C)C)cc1 (stereo not drawn),-3,-3,5.2µM*,4.1µM*
CC1CC(C)CN(S(=O)(=O)c2ccc(NC(=O)c3ccc(=O)[nH]c3)cc2)C1 (stereo not drawn),.,.,-29%,?
CCCCCC(O)c1ccc([C@H]2CCC(=O)[C@@H]2CCCCCCC(=O)O)cc1 (stereo partly drawn),-7,18,.,.
CCOC(=O)c1c(NC(=O)CN2CCN(C(=O)c3ccco3)CC2)sc2c1CCCC2,0,13,3.7µM*,115%
Cc1ccccc1NC(=O)Cc1nc(CSc2nnc(C3CCCCC3)n2N)cs1,-3,-24,13µM*,7.4µM*
CCOC(=O)c1cnc2c(C)cccc2c1NCCc1ccc(OC)c(OC)c1,11,-11,?,4.1µM*
CCCC(=O)NCCCc1nc2ccccc2n1C,0,1,16%,?
Cc1ccc(O)c(-n2nc3ccccc3n2)c1,44*,90*,97%,?
CC(C)C(NC=C1C(=O)OC(C)(C)OC1=O)C(=O)O (stereo not drawn),9,-21,19%,.
C/C(=N\Nc1ccccc1C(=O)O)c1ccncc1,18*,43*,114%,152%
COc1ccc(O)c(/C=N/N2CCCCC2)c1,54*,83*,192%,221%
Cc1ccc(CN(C(=O)c2cc(=O)c3cc(Cl)c(C)cc3o2)C2CCS(=O)(=O)C2)cc1 (stereo not drawn),-3,-16,?,4.7µM*
COc1ccc(C(=O)NCC(O)COc2ccc(C(C)(C)C)cc2)cc1[N+](=O)[O-] (stereo not drawn),9,-9,-4%,6.6µM*
CC1(C)CC(=O)C(C(N)=NC(=O)c2ccc([N+](=O)[O-])cc2)=C(O)C1,18*,62,31%,42%
COc1ccccc1N1CCN(c2ccc([N+](=O)[O-])cc2Cl)CC1,-4,9,-7%,?
Cc1nccn1CCC(=O)Nc1ccc(Cl)cc1,-5,-14,5%,4%
CC(=O)Nc1ccc(/C(C)=N\NC(=O)c2ccc(-c3ccccc3)cc2)cc1,12,7,0.66µM*,?
Cc1ccc(CNc2cc(C(=O)O)ccc2C)s1,-4,-5,13%,0%
O=C(CSc1nnc(Nc2ccccc2)s1)NCc1cccs1,-2,-5,0%,12µM*
O=C(NCc1cccnc1)c1cnc2sccn2c1=O,-1,-3,31%,19%
SMILES,CHX counter,Shiga inhibitor,Pf growth 48h,Pf growth 96h
CN(C)/C=C(\C#N)C(=O)Nc1ccccc1,32*,57*,77%,313%
COc1ccc(C(CCN2CCCC(C)C2)c2c(OC)cc(OC)c3c(-c4ccccc4)cc(=O)oc23)cc1 (stereo not drawn),8,-8,12µM*,5.9µM*
Cc1cccc(Nc2c([N+](=O)[O-])c(=O)n(C)c3ccccc23)c1,-1,-2,15µM*,10µM*
COc1ccc(CCNC(=O)C2CCN(C(=O)c3ccc(Cl)cc3)CC2)cc1,-2,-32,?,-9%
O=C(Nc1ccccc1)C1=C[C@H](c2ccc3c(c2)OCO3)C[C@H](OCCCCO)O1,47*,117*,55%,?
COc1ccc(/C=N\Nc2ccccn2)c(OC)c1,39*,43,123%,6%
COc1ccccc1CNC(=O)c1c(-c2ccccc2Cl)noc1C,2,-6,10µM*,57%

# From PubChem BioAssay
